From PubChem BioAssay come the findings set out here.

A short description of test [1]: polyglutamine-triggered caspase-3 activation inhibitors, cell-based (AID 1583). Conditions: polyglutamine-induced caspase-3 activation, cell assay; stronger effect = higher value;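 tested at 10 µM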.
Test [2] deals with Huntingtin (Homo sapiens) (UniProt P42858). The test can be described thus: inhibitors of mutant Htt aggregation in vitro, dose response, QA1 (AID 1584). Conditions: in vitro mutant huntingtin aggregation assay; confirmation test; at 10 µM; stronger effect = lower value.
Test [3] in a line: suppressors of polyQ aggregation in yeast, 75Q-TubU reporter (AID 1593). Conditions: Yeast 75Q polyglutamine aggregation reporter.
Test [4] is described as follows: rescue of polyQ-huntingtin neuronal dysfunction in worms, whole organism, C. elegans mechanosensory neurons, N-terminal huntingtin (AID 1599). Conditions: touch response, stronger effect = higher value.
Test [5] in a line: inhibitors of mitochondrial cytochrome c release, biochemical, purified mitochondria (AID 1603).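 Also: mouse liver mitochondria challenged with calcium chloride; signal normalized to the plate average as 100%.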 Conditions: stronger effect = lower value.
The nature of test [6]: inhibitors of polyQ protein aggregation (AID 1604). Conditions: polyglutamine-induced protein aggregation inhibition assay; stronger effect = higher value; tested at 2.5 µM.
Test [7] is described as follows: enhancers of glutamate uptake in motor neurons, MN-1 cell line (AID 1612).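 Also: tested at 1 µM final; 0% = mean of DMSO vehicle wells on each plate; positive means more glutamate uptake than control and negative means less.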 Conditions: MN-1 motor neuron cells, stronger effect = higher value.
Test [8] is described as follows: reducers of polyQ inclusions in PC12 cells, cell-based, NGF-treated PC12, GFPQ80 (AID 1614).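 Also: lower means fewer inclusions and 0 means no inclusions at all.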 Conditions: PC12 NGF-treated GFP-polyQ80 inclusion reduction.
The nature of test [9]: suppressors of polyglutamine aggregation in yeast, 75Q-TubH (AID 1616). Conditions: S. cerevisiae 75Q-TubH polyglutamine aggregation suppression; stronger effect = higher value.
Test [10] is described as follows: protection against mutant huntingtin cytotoxicity, PC12 cells, LDH release (AID 1610). Conditions: PC12 mutant huntingtin toxicity, final LDH at 4 uM, stronger effect = lower value. For orientation: LDH in the medium is a marker of cell lysis.
The target in test [11] is ATP-dependent translocase ABCB1 (Homo sapiens) (UniProt P08183). The test can be described thus: MDR1 (ABCB1) efflux transporter inhibition, cell-based (AID 377; in the data active = fluorescence slope change above about 50%). Conditions: MDR1-expressing cells, fluorescent substrate accumulation slope; stronger effect = higher value; concentration not given here.
Test [12] can be described thus: protection of motor neurons from glutamate death, cell-based, TUNEL DNA degradation staining, MNGlu (AID 1594). Conditions: glutamate-induced death, at 1 µM, stronger effect = higher value.
Test [13] is described as follows: hESC survival regulators, cell-based (AID 493140).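 Also: cells exposed to compounds for four days before counting.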 Conditions: human embryonic stem cell survival screen; stronger effect = higher value.
Test [14] can be described thus: mitochondrial permeability transition inhibitors (AID 1580). Conditions: isolated mitochondria, permeability transition inhibition.

Records with an inconclusive call do not appear. For some assays here: Measured potencies and affinities stand elsewhere. Calls of active or inactive are those of the source. Unless noted, no rule for the calls is given here.

ATP-dependent translocase ABCB1 (Homo sapiens), sequence (P08183 whole entry, looked up): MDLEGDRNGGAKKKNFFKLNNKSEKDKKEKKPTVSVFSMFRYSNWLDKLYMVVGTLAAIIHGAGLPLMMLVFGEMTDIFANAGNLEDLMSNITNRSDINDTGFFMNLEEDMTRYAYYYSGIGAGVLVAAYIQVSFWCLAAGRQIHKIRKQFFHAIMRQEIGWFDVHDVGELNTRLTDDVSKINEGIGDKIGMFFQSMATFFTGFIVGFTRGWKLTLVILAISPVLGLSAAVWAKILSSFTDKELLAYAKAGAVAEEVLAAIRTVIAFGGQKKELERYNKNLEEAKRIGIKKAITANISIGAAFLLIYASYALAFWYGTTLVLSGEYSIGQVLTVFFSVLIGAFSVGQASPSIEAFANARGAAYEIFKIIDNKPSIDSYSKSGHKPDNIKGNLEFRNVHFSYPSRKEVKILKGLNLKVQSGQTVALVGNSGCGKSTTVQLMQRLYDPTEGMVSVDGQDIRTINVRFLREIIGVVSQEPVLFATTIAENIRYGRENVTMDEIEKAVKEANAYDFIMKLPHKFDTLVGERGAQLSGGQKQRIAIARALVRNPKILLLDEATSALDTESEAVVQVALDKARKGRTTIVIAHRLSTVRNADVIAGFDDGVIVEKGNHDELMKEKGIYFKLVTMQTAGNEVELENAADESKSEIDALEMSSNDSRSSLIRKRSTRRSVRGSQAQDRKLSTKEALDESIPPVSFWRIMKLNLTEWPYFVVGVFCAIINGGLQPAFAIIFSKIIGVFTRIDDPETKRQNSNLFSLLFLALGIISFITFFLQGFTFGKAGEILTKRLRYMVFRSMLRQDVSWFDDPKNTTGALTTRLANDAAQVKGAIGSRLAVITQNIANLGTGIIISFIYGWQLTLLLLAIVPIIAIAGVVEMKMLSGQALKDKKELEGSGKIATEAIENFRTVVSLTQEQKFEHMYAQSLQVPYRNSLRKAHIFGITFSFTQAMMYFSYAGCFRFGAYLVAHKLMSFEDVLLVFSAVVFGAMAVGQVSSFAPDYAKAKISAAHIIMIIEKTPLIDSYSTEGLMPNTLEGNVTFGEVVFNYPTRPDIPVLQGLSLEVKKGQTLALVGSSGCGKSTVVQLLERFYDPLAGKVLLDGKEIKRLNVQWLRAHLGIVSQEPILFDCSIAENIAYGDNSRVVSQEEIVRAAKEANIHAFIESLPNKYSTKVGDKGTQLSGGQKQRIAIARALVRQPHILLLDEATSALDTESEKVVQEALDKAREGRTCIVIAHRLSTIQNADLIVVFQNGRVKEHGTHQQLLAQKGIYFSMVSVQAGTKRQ
Huntingtin (Homo sapiens), sequence (P42858 whole entry, looked up): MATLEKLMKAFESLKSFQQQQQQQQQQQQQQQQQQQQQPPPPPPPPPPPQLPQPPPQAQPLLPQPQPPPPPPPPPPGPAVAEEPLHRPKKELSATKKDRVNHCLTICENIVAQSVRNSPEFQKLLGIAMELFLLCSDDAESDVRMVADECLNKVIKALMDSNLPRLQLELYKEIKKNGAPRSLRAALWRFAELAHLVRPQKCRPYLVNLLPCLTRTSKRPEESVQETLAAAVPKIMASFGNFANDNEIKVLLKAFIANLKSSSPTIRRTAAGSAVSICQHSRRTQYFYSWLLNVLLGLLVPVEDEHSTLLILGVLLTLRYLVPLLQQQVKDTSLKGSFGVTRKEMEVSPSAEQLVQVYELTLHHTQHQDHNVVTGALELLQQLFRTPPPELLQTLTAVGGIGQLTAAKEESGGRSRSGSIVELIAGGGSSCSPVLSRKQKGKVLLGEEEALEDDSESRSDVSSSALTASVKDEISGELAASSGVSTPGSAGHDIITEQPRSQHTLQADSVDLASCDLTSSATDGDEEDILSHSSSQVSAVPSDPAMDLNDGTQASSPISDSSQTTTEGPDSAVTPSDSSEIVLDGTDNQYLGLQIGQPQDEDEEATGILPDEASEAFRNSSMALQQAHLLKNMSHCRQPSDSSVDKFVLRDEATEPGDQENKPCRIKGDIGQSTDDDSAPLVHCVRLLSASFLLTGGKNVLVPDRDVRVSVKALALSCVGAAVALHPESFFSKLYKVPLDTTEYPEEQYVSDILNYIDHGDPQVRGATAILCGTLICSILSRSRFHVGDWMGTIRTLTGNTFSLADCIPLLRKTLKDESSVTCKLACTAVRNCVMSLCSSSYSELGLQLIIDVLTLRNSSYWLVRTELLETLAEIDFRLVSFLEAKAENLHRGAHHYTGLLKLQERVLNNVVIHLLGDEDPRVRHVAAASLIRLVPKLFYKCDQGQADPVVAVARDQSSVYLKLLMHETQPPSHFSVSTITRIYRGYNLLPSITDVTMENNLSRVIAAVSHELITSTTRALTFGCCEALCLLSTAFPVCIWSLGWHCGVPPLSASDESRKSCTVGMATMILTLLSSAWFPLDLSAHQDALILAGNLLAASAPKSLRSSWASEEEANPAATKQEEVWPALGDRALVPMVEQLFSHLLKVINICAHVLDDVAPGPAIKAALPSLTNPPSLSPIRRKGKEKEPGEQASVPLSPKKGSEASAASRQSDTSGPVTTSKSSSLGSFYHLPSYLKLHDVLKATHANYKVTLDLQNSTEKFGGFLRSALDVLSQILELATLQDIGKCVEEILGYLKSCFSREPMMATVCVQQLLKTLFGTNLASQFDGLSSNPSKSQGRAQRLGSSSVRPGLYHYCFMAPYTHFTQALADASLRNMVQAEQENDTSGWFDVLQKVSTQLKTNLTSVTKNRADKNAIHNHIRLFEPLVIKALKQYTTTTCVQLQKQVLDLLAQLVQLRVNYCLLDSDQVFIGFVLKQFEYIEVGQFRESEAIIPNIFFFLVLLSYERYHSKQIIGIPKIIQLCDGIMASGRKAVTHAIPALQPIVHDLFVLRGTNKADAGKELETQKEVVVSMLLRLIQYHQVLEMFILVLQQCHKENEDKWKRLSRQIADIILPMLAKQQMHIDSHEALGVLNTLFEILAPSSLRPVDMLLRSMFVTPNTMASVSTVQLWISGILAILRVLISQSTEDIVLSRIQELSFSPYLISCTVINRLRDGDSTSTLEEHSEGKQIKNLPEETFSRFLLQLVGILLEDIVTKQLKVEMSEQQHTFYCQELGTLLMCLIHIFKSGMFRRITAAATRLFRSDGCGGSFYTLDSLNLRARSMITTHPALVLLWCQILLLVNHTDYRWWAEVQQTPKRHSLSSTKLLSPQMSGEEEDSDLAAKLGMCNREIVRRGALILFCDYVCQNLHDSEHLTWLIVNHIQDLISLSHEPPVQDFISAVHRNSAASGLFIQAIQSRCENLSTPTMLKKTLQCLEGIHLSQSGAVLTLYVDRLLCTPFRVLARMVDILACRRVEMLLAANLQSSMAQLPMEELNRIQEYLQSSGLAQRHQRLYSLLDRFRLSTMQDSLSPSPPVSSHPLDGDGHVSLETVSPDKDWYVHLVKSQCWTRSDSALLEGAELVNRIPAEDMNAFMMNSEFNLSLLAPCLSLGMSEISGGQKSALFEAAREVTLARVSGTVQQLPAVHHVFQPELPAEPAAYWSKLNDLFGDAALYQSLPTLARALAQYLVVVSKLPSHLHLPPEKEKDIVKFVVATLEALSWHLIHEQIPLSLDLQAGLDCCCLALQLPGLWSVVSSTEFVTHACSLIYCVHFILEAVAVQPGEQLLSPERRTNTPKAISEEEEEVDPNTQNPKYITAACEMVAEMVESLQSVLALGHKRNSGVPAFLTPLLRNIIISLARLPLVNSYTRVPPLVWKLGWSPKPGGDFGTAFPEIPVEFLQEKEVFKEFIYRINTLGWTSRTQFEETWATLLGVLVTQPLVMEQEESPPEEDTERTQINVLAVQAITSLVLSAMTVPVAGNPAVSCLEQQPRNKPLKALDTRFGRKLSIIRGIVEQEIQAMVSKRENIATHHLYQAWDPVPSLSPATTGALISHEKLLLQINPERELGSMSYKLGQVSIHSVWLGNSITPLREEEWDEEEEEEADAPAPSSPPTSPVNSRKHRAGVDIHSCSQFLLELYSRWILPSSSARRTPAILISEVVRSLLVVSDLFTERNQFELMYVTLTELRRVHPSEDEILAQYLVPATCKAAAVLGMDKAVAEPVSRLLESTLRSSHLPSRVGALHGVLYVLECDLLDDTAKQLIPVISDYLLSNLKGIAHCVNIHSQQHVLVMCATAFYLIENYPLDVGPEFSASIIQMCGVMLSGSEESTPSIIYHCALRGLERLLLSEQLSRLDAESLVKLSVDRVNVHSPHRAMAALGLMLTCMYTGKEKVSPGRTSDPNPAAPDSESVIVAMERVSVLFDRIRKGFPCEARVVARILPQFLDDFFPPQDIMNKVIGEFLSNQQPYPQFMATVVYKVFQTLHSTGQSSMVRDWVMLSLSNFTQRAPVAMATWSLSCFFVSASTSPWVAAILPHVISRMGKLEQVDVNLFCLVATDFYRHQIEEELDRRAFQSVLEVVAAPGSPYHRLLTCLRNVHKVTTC

With `O=C1c2c(O)cccc2Cc2cccc(O)c21`, in test [1], the inhibition (commonly the drop in the measured response relative to a control, in per cent) was found to be 18.6%. Besides, in test [2], the aggregation ratio was 0.75. The compound further displayed a score in test [3] of 1.5. The rescue above control in test [4] was determined as 0.38. In test [5], the cytochrome c release ratio was determined as 0.41. Moreover, in test [6], the inhibition of aggregation was found to be 37.9%. In addition, the glutamate uptake change in test [7] came to 5.46%. The compound also showed an inclusion score in [8] of 2. For the same compound, in test [9], the aggregation suppression score was 1.2.
With `O=c1cc(CO)occ1O`, in test [1], the inhibition is 12%. In test [3], this compound came in with a score of 1.29. In addition, the rescue above control in test [4] is 10.1. In addition, the cytochrome c release ratio in test [5] stood at 0.94. The inhibition of aggregation in test [6] was found to be 21.8%. Besides, in [7], the glutamate uptake change worked out at 5.22%. Also, in test [8], the inclusion score came to 2. Moreover, the aggregation suppression score in [9] turned out to be 1.36.
As to `Cc1ccc(C(=O)C(C)CN2CCCCC2)cc1` (stereo not drawn), the inhibition in test [1] is -24.9%. Also, the score in test [3] is 0.57. This compound also yielded a rescue above control in test [4] of -2.41. The cytochrome c release ratio in test [5] was determined as 0.96. In test [6], the inhibition of aggregation is 37.2%. The same compound returned a normalised LDH release in test [10] of 0.861. Also, the glutamate uptake change in [7] was -0.03%. In addition, the inclusion score in test [8] stood at 1.5. Moreover, the aggregation suppression score in test [9] worked out at 0.367.
Take `CC(=O)Nc1ccc(S(=O)(=O)Nc2ccc([N+](=O)[O-])cc2)cc1`: the inhibition in test [1] is 15.7%. The same compound came in with a score in test [3] of 1.4. The same compound registered a rescue above control in [4] of -10.3. Also, the cytochrome c release ratio in test [5] amounted to 1.02. For the same compound, the inhibition of aggregation in test [6] was determined as 15.7%. In test [10], the normalised LDH release was found to be 0.673. Besides, the glutamate uptake change in [7] was 20.4%. The compound further showed an inclusion score in [8] of 2. The same compound came in with an aggregation suppression score in test [9] of 1.23.
Take `NS(=O)(=O)c1cc2c(cc1Cl)NC(CSCc1ccccc1)=NS2(=O)=O`: in test [11], the fluorescence slope change was 78.4% (active). For the same compound, in test [1], the inhibition came out at 25.2%. Besides, in test [3], the score worked out at 1.43. Also, the protection in test [12] is 57% (active). In test [4], this compound had a rescue above control of -12.2. Also, in [5], the cytochrome c release ratio came to 1.07. Further, in test [6], the inhibition of aggregation came to 47.9%. Besides, the glutamate uptake change in test [7] is -3.22%. In [8], the inclusion score was found to be 2. In test [9], this compound yielded an aggregation suppression score of 1.51. Moreover, the survival in test [13] was 3.08 (inactive).
With `Nc1c(Br)cc(Br)cc1CNC1CCC(O)CC1` (stereo not drawn), the fluorescence slope change in test [11] was 57.2% (active). In addition, the inhibition in test [1] is -21.8%. This compound came in with a score in test [3] of 1.12. The same compound registered a rescue above control in test [4] of -1.56. In addition, the cytochrome c release ratio in test [5] was 1.08. Besides, in test [6], the inhibition of aggregation was 54.5%. This compound displayed a normalised LDH release in test [10] of 0.856. Also, in [7], the glutamate uptake change was found to be 5.04%. Also, in [8], the inclusion score came out at 2. For the same compound, the aggregation suppression score in [9] came out at 1.15. The survival in [13] was 4.58 (inactive).
Regarding `O=C(CCBr)N1CCN(C(=O)CCBr)CC1`, the inhibition in test [1] was -31.6%. Besides, in test [3], the score is 0.93. The rescue above control in test [4] was 9.78. Also, the cytochrome c release ratio in test [5] was 0.86. Further, the inhibition of aggregation in test [6] is 52.8%. Further, in test [7], the glutamate uptake change is 17.8%. Further, in test [8], the inclusion score came out at 2. In addition, in test [9], the aggregation suppression score is 0.931.
Take `CC1(C)S[C@@H]2[C@H](NC(=O)C(C(=O)O)c3ccccc3)C(=O)N2[C@H]1C(=O)O` (stereo partly drawn): the inhibition in test [1] stood at 9.67%. Besides, the score in test [3] is 1.9. Moreover, the rescue above control in test [4] is -7.2. The cytochrome c release ratio in test [5] turned out to be 0.95. In test [6], the inhibition of aggregation worked out at 60.9%. Also, the glutamate uptake change in test [7] is 7.16%. The inclusion score in [8] amounted to 2. In test [9], this compound yielded an aggregation suppression score of 1.65.
In the case of `Oc1c(Cl)cc(Cl)cc1Sc1cc(Cl)cc(Cl)c1O`, the EC50 (commonly the concentration needed to bring the measured effect to its halfway point) in test [14] was 300 nM (active). Also, the inhibition in [1] is -9.02%. In test [3], this compound yielded a score of -0.24. Besides, the rescue above control in test [4] stood at 9.15. Besides, in test [5], the cytochrome c release ratio amounted to 0.74. The inhibition of aggregation in test [6] was -7.69%. The same compound came in with a normalised LDH release in test [10] of 1.06. In addition, the glutamate uptake change in [7] was -39%. In addition, the aggregation suppression score in test [9] stood at 0.0465.
In the case of `COc1ccc(C2C(=O)c3ccccc3C2=O)cc1`, the inhibition in test [1] was 2.6%. In addition, the score in [3] was found to be 0.47. Further, the rescue above control in [4] is -9.34. Moreover, the cytochrome c release ratio in test [5] is 1.11. Moreover, the inhibition of aggregation in test [6] worked out at 79.6%. Moreover, the glutamate uptake change in test [7] is -8.78%. Besides, the inclusion score in [8] is 2. Moreover, the aggregation suppression score in test [9] is 0.401.
Consider `CO[C@@H]1[C@@H](OC(N)=O)[C@@H](O)[C@H](Oc2ccc3c(O)c(NC(=O)c4ccc(O)c(CC=C(C)C)c4)c(=O)oc3c2C)OC1(C)C`, for which, in [1], the inhibition was -0.61%. The compound also displayed a score in test [3] of 1.59. This compound also showed a rescue above control in [4] of -8.05. The cytochrome c release ratio in test [5] amounted to 0.96. Further, the inhibition of aggregation in test [6] is -73.2%. Also, the glutamate uptake change in test [7] was -19%. Further, the inclusion score in test [8] was found to be 2. In addition, the aggregation suppression score in test [9] turned out to be 0.623.
